Out of some 69,000 compounds screened, about 8,600 (12%) showed an effect of 50% or more. The sample as a whole holds a higher share of strong results than the screen did.
System: Plasmodium berghei
Experiment: Screen against P. berghei liver stage (PbLuc), transformed with Luciferase, at 10uM
Type: functional, HepG2
Conditions: tested at 10 uM

Row | SMILES | INHIBITION
1 | CN(C)C(=O)N1CC2(CCNCC2)c2cc(F)ccc21 | -15.5%
2 | Nc1cc(N2CCOCC(Cc3ccc4[nH]ccc4c3)C2)ncn1 (stereo not given) | 66.5%
3 | CC(=O)N(C)c1nc(CN2CCCC2c2cnn(C)c2)cs1 (stereo not given) | 50.3%
4 | CCNc1c(NC(=O)NC(C)C)c(=O)oc2ccccc12 | 40.3%
5 | CCc1cnc2c(c1NCc1ccc(OC)cc1)c(=O)n(C)c(=O)n2C | 67.6%
6 | COCCNC(=O)[C@H]1C[C@@H]2CCN(Cc3ccoc3)C[C@H]2O1 | 30.1%
7 | COCCN1CCN(c2nc(O)cc(Cc3ccccc3F)n2)CC1 | 38.7%
8 | CCCn1ncc(CN(Cc2cccnc2)Cc2cccs2)c1C | -4.87%
9 | O=C(c1coc(COc2ccccc2F)n1)N1CCC[C@H]1CO | 2.611%
10 | Cn1cc(C(=O)N2CCOc3ccccc32)ccc1=O | 51.8%
11 | COc1ccc(CNC(=O)NCCc2nc(C)c(C)s2)cn1 | 31.2%
12 | CCN(CCCNC(=O)c1ccc(C)[nH]c1=O)S(C)(=O)=O | 61%
13 | Cc1noc([C@H]2C[C@H]3OCC[C@H]3N(Cc3cccs3)C2)n1 | 43.9%
14 | FC(F)(F)Oc1ccc(-c2noc([C@@H]3Cc4nc[nH]c4CN3)n2)cc1 | 64.8%
15 | Cc1cc(C(=O)NC2CCc3nc(C)cn3C2)[nH]n1 (stereo not given) | -3.26%
16 | NS(=O)(=O)c1cccnc1Nc1cccc(Cl)c1Cl | 27.4%
17 | CC1(C(=O)N2CCOCC2)CN(Cc2c[nH]cn2)CCO1 (stereo not given) | 39.7%
18 | COc1ccc(F)cc1C(=O)C1CCCN(Cc2cnc(C)s2)C1 (stereo not given) | 47.2%
19 | CCNc1cc2c(nn1)CCN(C(=O)c1cccc(CSC)c1)C2 | 37.3%
20 | COc1ccc(N(C)Cc2nc3c(cnn3C)c(=O)[nH]2)cc1OC | 35.9%
21 | CCC(Nc1nc(C)nc2onc(C)c12)c1cccs1 (stereo not given) | 79.9%
22 | CCn1cc(C(=O)N2CCOC(c3nc(-c4cccs4)no3)C2)cn1 (stereo not given) | 73.8%
23 | CC(=O)NCC1CCN(C(=O)c2ccc(Sc3ccccn3)cc2)CC1 | 14.4%
24 | C[C@@H]1CN(c2ccc(C#N)cn2)CC[C@@]1(O)C1CCOCC1 | 24.76%

Row | SMILES | INHIBITION
25 | COc1ccc(CNCc2ccnc(N3CCCC3)c2)c(OC)c1 | 41.45%
26 | NC(=O)NCC(=O)N1CCC2(CC1)c1ccccc1CC2O (stereo not given) | 28.3%
27 | c1ccc(CN2CCC(Cc3noc(C4CC4)n3)CC2)cc1 | 28.8%
28 | CC1(C(=O)N2CCOCC2)CN(Cc2ncc[nH]2)CCO1 (stereo not given) | 27.8%
29 | COc1cccc(-n2c(C)cc(C(=O)NCCCC(N)=O)c2C)c1 | -5.25%
30 | CCCC(=O)N1CCN(Cc2cc(-c3ccncc3)nn2C)CC1 | 8.72%
31 | CN(C)c1ncccc1C(=O)N1CCc2c(ncn2C2CC2)C1 | -10.785%
32 | CC(C)c1ocnc1C(=O)NC1(c2cccc(F)c2)CCOCC1 | 60.3%
33 | CNc1nc(C2CCCN(C(=O)CNC(C)=O)C2)nc2c1CN(C)CC2 (stereo not given) | 42.4%
34 | c1cnc(N2CCO[C@H]3CN(Cc4c[nH]cn4)C[C@H]32)cn1 | 37.8%
35 | CCN(CC)C(=O)NC(C)c1ccc(Oc2cccnc2)c(F)c1 (stereo not given) | 36.3%
36 | CCN(CCOC)C(=O)c1cc(COc2ccc3c(c2)CCCC3)on1 | 25.1%
37 | CC1COCCN1Cc1nc(-c2ccc(Br)s2)no1 (stereo not given) | -50.8%
38 | COCC(=O)N1CCC2(C1)c1ccccc1S(=O)(=O)N2C (stereo not given) | 65.3%
39 | Cc1ccc(C(=O)N2CCCCC2c2[nH]ncc2S(C)(=O)=O)s1 (stereo not given) | 36.7%
40 | CCCN1CCN(C(=O)c2cnn(-c3ccccc3F)c2)CC1 | -39.9%
41 | COc1cccc(OC)c1C(=O)N1CC(=O)N(C2CCC2)CC(O)C1 (stereo not given) | 4.82%
42 | O=c1c(NCCO)c(N2CCN(c3ccccc3)CC2)c1=O | 29.8%
43 | CC(C)Oc1ncccc1CNC(=O)c1cc(C2CC2)on1 | 11.9%
44 | COc1ccc(C(=O)N2CCOc3ccncc32)cc1 | 60%
45 | O=C(c1cc2cccc(F)c2[nH]1)N1C[C@@H](O)[C@H](N2CCOCC2)C1 | -9.08%
46 | O=C(c1cnccn1)N1CCCC2(CCCN2Cc2cccnc2)C1 (stereo not given) | -8.85%
47 | CSCC[C@H](N)c1nnc(SCc2cc(C)ccc2C)o1 | 12.5%
48 | COc1ncccc1CNC(=O)N1CCC(CNC(C)=O)CC1 | 0.266%

Row | SMILES | INHIBITION
49 | CCC(C)N(C)CCNC(=O)c1ccccc1OCCOC (stereo not given) | 8.64%
50 | CN(Cc1cnccn1)C(=O)c1ccnc(OC2CCC2)c1 | 36.3%
51 | COc1cccc(OCCc2nc3c(cc2C(N)=O)CCC3)c1 | 54.8%
52 | O=C1[C@@H]2CC[C@@H](CN(Cc3nnc(C4CC4)o3)C2)N1Cc1cscn1 | -28.4%
53 | COc1cccc(C(=O)NS(=O)(=O)c2cc(Cl)sc2Cl)c1OC(F)F | 45.7%
54 | O=C(Nc1cccc(Cn2cccn2)c1)N1CCCC(N2CCCC2)C1 (stereo not given) | 16.2%
55 | COc1ccc(NS(=O)(=O)c2cnc(NC(C)=O)s2)cc1 | 50.7%
56 | Cc1cc(N)nc(SC2CCN(c3ccccc3F)C2=O)n1 (stereo not given) | 56.5%
57 | CC(C)CC(CC(C)C)NC(=O)c1ccn(C)c(=O)c1 | 1.51%
58 | c1ccc(Cc2cncc(C3CCCN3C3CCOCC3)n2)cc1 (stereo not given) | 10.175%
59 | CC(C)NC(=O)[C@@H]1CN(Cc2ccc3c(c2)OCO3)C[C@H]2OCC[C@H]21 | 26.5%
60 | COc1ccccc1CN1CCC(O)(Cn2ccc3ncccc32)CC1 | 14.7%
61 | COc1nc2ccn(CCc3scnc3C)c(=O)c2cc1C#N | 45.7%
62 | CCCc1cc(C(=O)NC(C)c2ccccc2)n(C)n1 (stereo not given) | 8.7%
63 | Cc1ccc(CN2Cc3cnn(C)c3C(COCC3CC3)C2)o1 (stereo not given) | 54.4%
64 | CC(NC(=O)NCc1ccc(Cl)s1)c1ccccn1 (stereo not given) | 17.7%
65 | CC(=O)N1CC2(CCNCC2)c2cc(C)ccc21 | 7.77%
66 | O=C1CCCC2=Nc3nonc3NC(c3cccc(F)c3F)C12 (stereo not given) | 4.66%
67 | Cc1ncsc1C(=O)N1CC(C)Sc2ccccc21 (stereo not given) | 44%
68 | Nc1nccnc1C(=O)NCCCNc1ccc(C(F)(F)F)cn1 | 25.55%
69 | CN(C)C(=O)CN1C[C@H]2CCN(C(=O)c3ccccc3)CC[C@H]2S1(=O)=O | 44.2%
70 | Cc1ccc(N2CC[C@H](O)[C@@H]2Cc2cnn(C)c2)nn1 | -15.9%

Source: ChEMBL document CHEMBL4513216, “Probing the Open Global Health Chemical Diversity Library for Multistage-Active Starting Points for Next-Generation Antimalarials” (ACS Infect Dis, 2020)
